# Laboratory results taken from ChEMBL document CHEMBL1961873, “Compounds: GSK PKIS; Assays: Nanosyn kinase panel” (2012).
# Tests used:
# [1] = target: T1, Inhibitor of nuclear factor kappa-B kinase subunit epsilon (Homo sapiens) (UniProt Q14164); details: at 1 µM;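 further: reported values are averaged percent inhibition figures against human IKKε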
# T1 sequence (whole entry): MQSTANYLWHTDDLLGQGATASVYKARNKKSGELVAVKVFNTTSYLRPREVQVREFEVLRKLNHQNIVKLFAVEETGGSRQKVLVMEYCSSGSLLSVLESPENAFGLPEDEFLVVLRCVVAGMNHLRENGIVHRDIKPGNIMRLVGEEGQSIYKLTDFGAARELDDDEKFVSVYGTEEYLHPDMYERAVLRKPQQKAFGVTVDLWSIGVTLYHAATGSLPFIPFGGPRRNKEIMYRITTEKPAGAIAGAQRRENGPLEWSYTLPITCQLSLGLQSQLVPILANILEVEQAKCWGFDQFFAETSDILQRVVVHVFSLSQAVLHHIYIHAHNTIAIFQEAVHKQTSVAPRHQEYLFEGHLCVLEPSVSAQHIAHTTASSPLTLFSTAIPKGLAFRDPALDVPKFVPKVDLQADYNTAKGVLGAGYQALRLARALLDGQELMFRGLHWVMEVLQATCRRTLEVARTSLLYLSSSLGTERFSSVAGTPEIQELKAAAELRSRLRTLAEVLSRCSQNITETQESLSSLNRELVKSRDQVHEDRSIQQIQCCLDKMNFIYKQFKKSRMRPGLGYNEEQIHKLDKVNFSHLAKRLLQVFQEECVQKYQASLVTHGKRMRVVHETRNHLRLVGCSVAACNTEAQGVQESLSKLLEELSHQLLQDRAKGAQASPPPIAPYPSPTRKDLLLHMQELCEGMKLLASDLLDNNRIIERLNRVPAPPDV
# [2] = target: T2, Serine/threonine-protein kinase Nek1 (Homo sapiens) (UniProt Q96PY6); details: at 0.1 µM
# T2 sequence (whole entry): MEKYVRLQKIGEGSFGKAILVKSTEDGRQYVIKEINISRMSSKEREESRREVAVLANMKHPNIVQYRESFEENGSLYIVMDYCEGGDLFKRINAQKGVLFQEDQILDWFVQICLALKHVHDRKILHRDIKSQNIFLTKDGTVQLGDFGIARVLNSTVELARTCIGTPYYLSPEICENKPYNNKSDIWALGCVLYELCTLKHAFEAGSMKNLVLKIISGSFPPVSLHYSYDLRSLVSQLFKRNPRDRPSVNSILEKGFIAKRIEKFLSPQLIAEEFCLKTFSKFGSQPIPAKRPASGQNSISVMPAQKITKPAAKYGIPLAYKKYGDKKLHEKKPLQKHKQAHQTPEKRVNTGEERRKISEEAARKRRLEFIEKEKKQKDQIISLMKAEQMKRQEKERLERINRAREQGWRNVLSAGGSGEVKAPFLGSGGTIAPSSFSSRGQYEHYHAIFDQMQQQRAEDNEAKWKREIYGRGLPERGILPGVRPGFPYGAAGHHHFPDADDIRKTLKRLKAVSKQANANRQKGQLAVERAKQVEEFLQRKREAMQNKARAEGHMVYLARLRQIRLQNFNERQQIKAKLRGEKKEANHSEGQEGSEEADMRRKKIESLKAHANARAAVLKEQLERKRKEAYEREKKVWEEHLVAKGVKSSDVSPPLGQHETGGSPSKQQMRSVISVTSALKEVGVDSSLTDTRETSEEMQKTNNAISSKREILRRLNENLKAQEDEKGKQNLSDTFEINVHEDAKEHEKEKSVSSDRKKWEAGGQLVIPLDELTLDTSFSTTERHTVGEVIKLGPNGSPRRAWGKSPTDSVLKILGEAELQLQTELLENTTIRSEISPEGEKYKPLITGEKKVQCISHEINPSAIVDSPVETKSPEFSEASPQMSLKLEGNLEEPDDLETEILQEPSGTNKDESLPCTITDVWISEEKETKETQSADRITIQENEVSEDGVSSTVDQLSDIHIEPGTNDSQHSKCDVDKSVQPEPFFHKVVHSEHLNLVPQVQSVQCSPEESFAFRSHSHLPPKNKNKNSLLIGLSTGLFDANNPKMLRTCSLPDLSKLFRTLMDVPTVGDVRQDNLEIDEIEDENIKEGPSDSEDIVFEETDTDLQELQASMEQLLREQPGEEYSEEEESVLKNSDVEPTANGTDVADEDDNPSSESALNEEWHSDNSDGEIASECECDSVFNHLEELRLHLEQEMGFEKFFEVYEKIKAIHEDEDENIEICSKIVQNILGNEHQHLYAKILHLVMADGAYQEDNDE
# [3] = target: T2, Serine/threonine-protein kinase Nek1 (Homo sapiens); details: at 1 µM
# [4] = target: T3, Serine/threonine-protein kinase Nek2 (Homo sapiens) (UniProt P51955); details: at 0.1 µM
# T3 sequence (whole entry): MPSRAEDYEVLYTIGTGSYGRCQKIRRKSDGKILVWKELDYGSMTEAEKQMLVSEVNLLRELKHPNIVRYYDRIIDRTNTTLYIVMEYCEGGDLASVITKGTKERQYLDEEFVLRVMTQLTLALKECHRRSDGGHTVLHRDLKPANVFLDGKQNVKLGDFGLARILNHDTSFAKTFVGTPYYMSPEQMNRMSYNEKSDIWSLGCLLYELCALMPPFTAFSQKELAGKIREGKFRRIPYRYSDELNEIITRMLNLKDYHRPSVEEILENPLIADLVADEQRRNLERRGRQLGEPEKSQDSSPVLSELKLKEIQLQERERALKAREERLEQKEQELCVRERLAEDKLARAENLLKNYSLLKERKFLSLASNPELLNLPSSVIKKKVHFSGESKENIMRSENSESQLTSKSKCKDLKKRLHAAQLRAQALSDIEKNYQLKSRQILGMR
# [5] = target: T3, Serine/threonine-protein kinase Nek2 (Homo sapiens); details: at 1 µM
# [6] = target: Serine/threonine-protein kinase Nek6 (Homo sapiens) (UniProt Q9HC98); details: at 0.1 µM
# [7] = target: Serine/threonine-protein kinase Nek6 (Homo sapiens) (UniProt Q9HC98); details: at 1 µM
# [8] = target: Serine/threonine-protein kinase Nek7 (Homo sapiens) (UniProt Q8TDX7); details: at 0.1 µM
# [9] = target: Serine/threonine-protein kinase Nek7 (Homo sapiens) (UniProt Q8TDX7); details: at 1 µM
# [10] = target: T4, Serine/threonine-protein kinase Nek9 (Homo sapiens) (UniProt Q8TD19); details: at 0.1 µM
# T4 sequence (whole entry): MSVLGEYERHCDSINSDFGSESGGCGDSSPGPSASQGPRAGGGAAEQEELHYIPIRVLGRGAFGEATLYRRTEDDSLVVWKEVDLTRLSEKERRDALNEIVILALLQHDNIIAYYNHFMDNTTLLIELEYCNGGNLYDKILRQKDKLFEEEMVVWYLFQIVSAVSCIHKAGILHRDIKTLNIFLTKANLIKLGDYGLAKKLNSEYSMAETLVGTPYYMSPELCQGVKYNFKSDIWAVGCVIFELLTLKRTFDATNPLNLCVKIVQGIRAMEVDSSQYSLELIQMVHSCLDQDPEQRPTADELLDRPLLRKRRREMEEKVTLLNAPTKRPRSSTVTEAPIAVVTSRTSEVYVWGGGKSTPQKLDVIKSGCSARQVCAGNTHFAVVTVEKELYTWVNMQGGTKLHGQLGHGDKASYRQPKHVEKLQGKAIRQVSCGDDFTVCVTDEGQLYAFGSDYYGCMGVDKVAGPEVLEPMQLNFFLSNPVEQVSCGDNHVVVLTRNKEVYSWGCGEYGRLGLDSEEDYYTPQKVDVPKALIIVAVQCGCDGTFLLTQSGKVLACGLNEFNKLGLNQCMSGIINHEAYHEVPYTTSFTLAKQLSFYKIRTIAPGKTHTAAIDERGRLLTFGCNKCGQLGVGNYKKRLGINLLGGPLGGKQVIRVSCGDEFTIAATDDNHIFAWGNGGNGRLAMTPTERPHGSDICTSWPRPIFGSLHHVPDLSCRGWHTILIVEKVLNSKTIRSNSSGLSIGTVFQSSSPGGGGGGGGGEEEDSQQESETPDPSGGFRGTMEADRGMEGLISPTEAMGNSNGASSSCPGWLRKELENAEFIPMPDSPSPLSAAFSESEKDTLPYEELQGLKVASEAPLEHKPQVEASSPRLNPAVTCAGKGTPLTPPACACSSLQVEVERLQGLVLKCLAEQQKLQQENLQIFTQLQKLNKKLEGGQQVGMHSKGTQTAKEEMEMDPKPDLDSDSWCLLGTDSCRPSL
# [11] = target: T4, Serine/threonine-protein kinase Nek9 (Homo sapiens); details: at 1 µM
# [12] = target: Serine/threonine-protein kinase PLK1 (Homo sapiens) (UniProt P53350); details: at 0.1 µM
# [13] = target: Serine/threonine-protein kinase PLK1 (Homo sapiens) (UniProt P53350); details: at 1 µM
# [14] = target: T5, Dual specificity protein kinase TTK (Homo sapiens) (UniProt P33981); details: at 0.1 µM
# T5 sequence (whole entry): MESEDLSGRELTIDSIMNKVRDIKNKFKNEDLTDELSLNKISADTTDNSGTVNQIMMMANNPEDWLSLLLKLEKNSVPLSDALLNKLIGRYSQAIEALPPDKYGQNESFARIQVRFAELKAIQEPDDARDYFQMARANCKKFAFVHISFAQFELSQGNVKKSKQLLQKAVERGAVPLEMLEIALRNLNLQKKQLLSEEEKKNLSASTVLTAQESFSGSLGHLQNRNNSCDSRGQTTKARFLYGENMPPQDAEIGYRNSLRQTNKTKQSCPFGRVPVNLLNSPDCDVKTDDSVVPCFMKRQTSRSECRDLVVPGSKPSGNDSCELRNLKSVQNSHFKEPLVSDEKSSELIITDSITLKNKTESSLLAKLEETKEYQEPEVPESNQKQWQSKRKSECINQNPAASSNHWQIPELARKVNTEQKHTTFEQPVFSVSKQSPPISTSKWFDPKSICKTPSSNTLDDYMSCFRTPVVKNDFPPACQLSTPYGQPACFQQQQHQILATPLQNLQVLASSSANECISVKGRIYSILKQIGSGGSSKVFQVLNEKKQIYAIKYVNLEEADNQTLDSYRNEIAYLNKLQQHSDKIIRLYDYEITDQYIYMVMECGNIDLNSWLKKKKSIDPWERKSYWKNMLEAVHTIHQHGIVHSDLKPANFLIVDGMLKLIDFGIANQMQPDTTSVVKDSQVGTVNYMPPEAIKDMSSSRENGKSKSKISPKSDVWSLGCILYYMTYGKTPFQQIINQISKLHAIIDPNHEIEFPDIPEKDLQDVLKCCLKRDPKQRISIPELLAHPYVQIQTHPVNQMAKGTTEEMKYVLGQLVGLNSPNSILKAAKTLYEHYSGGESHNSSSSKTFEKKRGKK
# [15] = system: T6, Receptor-type tyrosine-protein kinase FLT3 (Homo sapiens), P36888 [D835Y]; details: at 1 µM
# T6 sequence (whole entry): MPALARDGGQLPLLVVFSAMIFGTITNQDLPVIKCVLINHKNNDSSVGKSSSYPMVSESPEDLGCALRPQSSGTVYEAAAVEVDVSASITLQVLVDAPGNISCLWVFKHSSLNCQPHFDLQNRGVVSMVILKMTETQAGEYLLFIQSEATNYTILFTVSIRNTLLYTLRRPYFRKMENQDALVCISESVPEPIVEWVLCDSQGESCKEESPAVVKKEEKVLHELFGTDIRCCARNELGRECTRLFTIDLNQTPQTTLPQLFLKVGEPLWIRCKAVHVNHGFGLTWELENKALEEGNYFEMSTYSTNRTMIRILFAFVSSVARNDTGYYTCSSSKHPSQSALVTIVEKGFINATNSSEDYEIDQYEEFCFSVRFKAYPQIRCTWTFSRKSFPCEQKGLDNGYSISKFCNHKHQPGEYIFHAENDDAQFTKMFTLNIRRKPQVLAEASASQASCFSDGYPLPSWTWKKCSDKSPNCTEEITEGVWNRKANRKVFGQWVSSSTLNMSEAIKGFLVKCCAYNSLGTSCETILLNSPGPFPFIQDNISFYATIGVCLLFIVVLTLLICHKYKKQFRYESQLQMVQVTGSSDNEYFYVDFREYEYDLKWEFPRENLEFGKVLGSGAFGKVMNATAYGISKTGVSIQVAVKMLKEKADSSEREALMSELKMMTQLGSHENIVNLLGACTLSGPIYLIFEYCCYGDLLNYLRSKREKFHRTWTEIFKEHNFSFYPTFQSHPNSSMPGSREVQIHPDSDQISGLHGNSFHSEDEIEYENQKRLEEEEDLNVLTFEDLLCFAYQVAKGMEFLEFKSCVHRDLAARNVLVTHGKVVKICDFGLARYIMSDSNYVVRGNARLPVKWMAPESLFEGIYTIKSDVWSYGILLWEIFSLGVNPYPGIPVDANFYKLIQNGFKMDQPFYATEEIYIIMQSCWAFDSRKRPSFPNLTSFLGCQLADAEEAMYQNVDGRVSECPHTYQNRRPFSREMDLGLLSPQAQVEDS
# [16] = target: Vascular endothelial growth factor receptor 3 (Homo sapiens) (UniProt P35916); details: at 0.1 µM
# [17] = target: Vascular endothelial growth factor receptor 3 (Homo sapiens) (UniProt P35916); details: at 1 µM
# [18] = target: Macrophage colony-stimulating factor 1 receptor (Homo sapiens) (UniProt P07333); details: at 0.1 µM
# [19] = target: Macrophage colony-stimulating factor 1 receptor (Homo sapiens) (UniProt P07333); details: at 1 µM
# [20] = target: Tyrosine-protein kinase Fyn (Homo sapiens) (UniProt P06241); details: at 0.1 µM
# Sequence of Tyrosine-protein kinase Fyn (Homo sapiens) (P06241 2-537 limits assumed): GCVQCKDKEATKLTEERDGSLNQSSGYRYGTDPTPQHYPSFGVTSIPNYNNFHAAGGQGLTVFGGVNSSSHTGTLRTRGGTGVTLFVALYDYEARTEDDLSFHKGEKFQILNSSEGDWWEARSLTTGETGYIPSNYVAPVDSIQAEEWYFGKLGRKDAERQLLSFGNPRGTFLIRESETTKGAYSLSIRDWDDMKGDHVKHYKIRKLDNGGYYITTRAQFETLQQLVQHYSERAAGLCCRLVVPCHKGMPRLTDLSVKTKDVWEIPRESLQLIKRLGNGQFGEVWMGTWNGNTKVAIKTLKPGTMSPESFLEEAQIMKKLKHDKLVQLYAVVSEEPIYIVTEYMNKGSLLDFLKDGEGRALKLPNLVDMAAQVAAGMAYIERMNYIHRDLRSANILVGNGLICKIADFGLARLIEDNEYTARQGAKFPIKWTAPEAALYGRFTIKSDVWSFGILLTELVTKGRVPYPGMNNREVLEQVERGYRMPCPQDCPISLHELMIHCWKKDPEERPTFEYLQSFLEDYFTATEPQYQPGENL
# Sequence of Serine/threonine-protein kinase PLK1 (Homo sapiens) (P53350 whole entry): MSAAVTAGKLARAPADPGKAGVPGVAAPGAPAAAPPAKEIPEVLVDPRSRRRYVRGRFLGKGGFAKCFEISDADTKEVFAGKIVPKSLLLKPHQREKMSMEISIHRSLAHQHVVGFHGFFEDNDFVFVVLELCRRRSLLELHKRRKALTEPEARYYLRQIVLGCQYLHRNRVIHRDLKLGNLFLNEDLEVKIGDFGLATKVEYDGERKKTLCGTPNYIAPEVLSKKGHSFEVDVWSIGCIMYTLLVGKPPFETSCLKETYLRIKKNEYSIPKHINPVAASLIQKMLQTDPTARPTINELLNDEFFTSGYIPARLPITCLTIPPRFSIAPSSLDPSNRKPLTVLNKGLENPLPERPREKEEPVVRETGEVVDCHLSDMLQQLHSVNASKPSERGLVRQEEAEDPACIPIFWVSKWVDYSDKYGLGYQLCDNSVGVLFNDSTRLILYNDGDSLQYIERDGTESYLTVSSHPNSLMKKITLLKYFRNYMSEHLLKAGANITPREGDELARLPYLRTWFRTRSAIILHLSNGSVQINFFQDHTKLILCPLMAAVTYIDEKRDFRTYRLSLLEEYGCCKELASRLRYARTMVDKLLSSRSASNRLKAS
# Sequence of Vascular endothelial growth factor receptor 3 (Homo sapiens) (P35916 whole entry): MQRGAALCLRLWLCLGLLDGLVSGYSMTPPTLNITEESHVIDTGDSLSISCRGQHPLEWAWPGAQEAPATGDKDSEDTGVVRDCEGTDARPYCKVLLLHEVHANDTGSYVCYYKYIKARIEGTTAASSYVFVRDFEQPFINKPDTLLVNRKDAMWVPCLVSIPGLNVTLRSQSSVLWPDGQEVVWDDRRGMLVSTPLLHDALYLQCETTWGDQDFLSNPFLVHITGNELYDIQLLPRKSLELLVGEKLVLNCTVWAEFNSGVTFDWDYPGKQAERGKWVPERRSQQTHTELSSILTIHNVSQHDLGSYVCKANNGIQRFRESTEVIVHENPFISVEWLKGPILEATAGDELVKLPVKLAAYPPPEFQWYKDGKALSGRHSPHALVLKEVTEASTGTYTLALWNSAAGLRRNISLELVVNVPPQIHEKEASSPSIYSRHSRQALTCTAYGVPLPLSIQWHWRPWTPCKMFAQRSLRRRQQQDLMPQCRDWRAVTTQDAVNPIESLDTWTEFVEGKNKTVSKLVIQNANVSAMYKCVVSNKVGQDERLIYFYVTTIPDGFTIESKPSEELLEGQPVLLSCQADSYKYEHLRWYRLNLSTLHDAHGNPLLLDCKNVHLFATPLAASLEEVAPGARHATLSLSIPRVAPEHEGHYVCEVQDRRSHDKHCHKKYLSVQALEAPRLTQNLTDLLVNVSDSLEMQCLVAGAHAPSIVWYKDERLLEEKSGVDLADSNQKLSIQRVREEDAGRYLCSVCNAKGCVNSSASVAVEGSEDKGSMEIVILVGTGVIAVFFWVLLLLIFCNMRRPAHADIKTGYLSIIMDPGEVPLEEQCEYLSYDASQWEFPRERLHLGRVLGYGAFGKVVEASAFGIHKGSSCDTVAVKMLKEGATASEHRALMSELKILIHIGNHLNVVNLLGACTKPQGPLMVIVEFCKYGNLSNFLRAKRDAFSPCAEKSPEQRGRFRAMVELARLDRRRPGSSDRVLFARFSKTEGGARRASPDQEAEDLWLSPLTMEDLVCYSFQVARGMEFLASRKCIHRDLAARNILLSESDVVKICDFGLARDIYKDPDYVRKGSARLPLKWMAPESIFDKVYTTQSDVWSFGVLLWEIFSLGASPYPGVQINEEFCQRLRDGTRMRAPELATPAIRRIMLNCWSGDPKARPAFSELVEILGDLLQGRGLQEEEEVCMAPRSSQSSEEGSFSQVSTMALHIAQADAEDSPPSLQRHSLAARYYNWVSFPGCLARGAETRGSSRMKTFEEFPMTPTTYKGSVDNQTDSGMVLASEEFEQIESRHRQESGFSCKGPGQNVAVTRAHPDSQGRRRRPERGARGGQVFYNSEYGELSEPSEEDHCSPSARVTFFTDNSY
# Sequence of Serine/threonine-protein kinase Nek6 (Homo sapiens) (Q9HC98 whole entry): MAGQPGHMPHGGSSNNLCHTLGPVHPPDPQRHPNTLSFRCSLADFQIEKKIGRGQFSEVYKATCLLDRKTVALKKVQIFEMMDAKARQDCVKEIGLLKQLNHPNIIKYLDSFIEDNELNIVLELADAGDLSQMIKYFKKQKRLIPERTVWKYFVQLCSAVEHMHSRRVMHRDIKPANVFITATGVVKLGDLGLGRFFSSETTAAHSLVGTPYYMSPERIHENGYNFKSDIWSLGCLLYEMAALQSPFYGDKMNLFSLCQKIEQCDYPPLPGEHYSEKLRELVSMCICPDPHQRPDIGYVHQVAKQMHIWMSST
# Sequence of Macrophage colony-stimulating factor 1 receptor (Homo sapiens) (P07333 whole entry): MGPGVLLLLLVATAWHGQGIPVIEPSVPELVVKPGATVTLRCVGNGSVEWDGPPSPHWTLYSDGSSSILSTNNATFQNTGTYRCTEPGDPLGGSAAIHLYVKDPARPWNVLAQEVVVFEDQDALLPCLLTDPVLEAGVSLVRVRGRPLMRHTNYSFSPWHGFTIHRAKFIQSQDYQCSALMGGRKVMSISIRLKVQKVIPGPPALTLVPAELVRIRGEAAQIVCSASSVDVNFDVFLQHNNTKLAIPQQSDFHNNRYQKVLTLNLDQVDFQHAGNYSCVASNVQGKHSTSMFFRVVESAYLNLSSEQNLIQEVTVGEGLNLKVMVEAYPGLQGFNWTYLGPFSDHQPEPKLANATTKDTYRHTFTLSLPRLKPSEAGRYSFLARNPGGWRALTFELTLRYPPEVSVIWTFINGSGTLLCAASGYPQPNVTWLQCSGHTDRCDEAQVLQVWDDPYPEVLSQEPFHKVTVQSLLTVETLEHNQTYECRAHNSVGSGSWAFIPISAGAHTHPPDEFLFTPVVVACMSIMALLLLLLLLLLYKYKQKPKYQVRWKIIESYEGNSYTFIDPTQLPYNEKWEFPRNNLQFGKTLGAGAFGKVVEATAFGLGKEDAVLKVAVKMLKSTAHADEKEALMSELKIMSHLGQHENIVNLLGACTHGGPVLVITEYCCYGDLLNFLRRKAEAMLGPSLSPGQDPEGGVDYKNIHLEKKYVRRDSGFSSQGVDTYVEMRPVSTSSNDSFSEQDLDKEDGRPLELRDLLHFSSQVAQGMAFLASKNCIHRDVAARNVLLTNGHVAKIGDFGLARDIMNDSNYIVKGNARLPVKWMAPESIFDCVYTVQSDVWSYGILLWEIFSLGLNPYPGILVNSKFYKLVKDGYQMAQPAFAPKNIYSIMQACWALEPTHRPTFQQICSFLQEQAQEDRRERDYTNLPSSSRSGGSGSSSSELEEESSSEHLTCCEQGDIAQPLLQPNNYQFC
# Sequence of Serine/threonine-protein kinase Nek7 (Homo sapiens) (Q8TDX7 whole entry, looked up): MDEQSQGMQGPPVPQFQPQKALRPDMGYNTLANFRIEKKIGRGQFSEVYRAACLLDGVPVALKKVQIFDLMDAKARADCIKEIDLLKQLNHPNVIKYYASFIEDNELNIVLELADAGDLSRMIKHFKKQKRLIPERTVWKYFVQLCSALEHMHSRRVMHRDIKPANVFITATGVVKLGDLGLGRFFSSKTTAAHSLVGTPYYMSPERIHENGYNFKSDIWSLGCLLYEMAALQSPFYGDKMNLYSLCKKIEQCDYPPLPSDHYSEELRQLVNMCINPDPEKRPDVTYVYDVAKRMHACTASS
SMILES,inhibition [1] [%],inhibition [2] [%],inhibition [3] [%],inhibition [4] [%],inhibition [5] [%],inhibition [6] [%],inhibition [7] [%],inhibition [8] [%],inhibition [9] [%],inhibition [10] [%],inhibition [11] [%],inhibition [12] [%],inhibition [13] [%],inhibition [14] [%],inhibition [15] [%],inhibition [16] [%],inhibition [17] [%],inhibition [18] [%],inhibition [19] [%],inhibition [20] [%]
Clc1ccc(-c2nn3ncccc3c2-c2ccnc(Nc3ccccc3)n2)cc1,-3.51,1.79,1.38,2.53,1.79,2.55,2.29,2.07,1.34,5.9,-3.71,-9.28,3.17,3.63,-0.74,4.99,16.2,4.3,32.3,9.12
Fc1ccc(-c2nn3ccccc3c2-c2ccncc2)cc1,0.04,1.98,1.91,1.2,1.45,0.37,1.47,3.72,2.56,5.49,1.86,1.11,0.66,1.74,1.27,-0.54,1.83,-0.59,7.67,0.52
COc1ccc(-c2cc(-c3c[nH]nc3-c3ccccn3)ccn2)cc1,9.71,2.15,3.74,5.8,4.88,2.87,4.34,2.27,3.19,7.56,9.65,3.67,4.38,13.4,1.61,5.28,4.26,6.09,5.24,3.23
CC(C)COC(=O)c1ccc2c(c1)/C(=C/Nc1ccc(S(N)(=O)=O)cc1)C(=O)N2,93.4,-1.61,2.33,-0.98,0.66,-0.45,9.49,0.03,0.46,-3.08,0.18,1.14,2.98,53.6,86.5,30.1,80.6,7.27,45.8,22.6
